# Bioassay records deposited in PubChem BioAssay by several laboratories.
# This is a sample that favours compounds with a hit; in the whole collection about 2.5% have one here.
# PAX8 reporter – inhibitors of PAX8 transcriptional activity in RMG-I cells; AID 652154; inhibition, % at 12.6 µM; RMG-I TPO-luciferase reporter, SteadyGlo, 24 h; 1.2% of 360,000 active;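 active = mean replicate inhibition at least 60% with every replicate also reaching 60%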;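 note: luciferase light reporting Pax8 driven TPO promoter activity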
# CFTR F508del cor – CFTR F508del correction in bronchial cells; CFBE cells, YFP halide quenching; stimulated with forskolin plus potentiator P3; % fluorescence drop versus neutral controls; activity (quench increase), % at 7.58 µM; 0.36% of 350,000 active;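 active = mean added fluorescence quench of at least 8% versus neutral control, with both replicates also reaching 8%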;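 note: cells transiently co-express mutant CFTR-F508del with the halide-sensitive YFP; corrector assay measuring rescue of mutant channel to the surface after 24 h compound exposure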
# HIV Env fusion – HIV envelope-mediated fusion inhibition. HeLa-JRFL Env/CEM21 cell fusion, luciferase. 1.1% of 360,000 active. inhibition, % at 12.3 µM;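 active = mean replicate inhibition score of at least 50 and every replicate individually at or above 50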
# EWS-Fli inh – inhibitors of EWS/Fli oncoprotein transcriptional activity; 0.67% of 350,000 active; inhibition, % at 12.6 µM; AID 651661; A673 NR0B1-luciferase reporter, viability-normalised;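 active = mean inhibition of at least 50% after viability correction, with every replicate also passing that limit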;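 note: firefly luciferase signal divided by Alamar Blue viability fluorescence both relative to DMSO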
# FXN GAA850 act – increases GAA850 frataxin promoter reporter activity; AID 540364; activation, % at 6 µM; HEK293 lucGAA850 FXN promoter luciferase reporter, 24 h; percent of 10 µM SAHA response; 0.56% of 360,000 active;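 active = activation above the average of all compounds screened plus 3 SD, cutoff fixed separately per campaign, cut at about 7.5% in these data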
# A number is an active result; n = inactive; u = inconclusive; x = no result given; [ ] = remark or other dose.
SMILES,PAX8 reporter,CFTR F508del cor,HIV Env fusion,EWS-Fli inh,FXN GAA850 act
C[C@@H]1CCCCO[C@H](CN(C)C(=O)Nc2ccc(F)cc2)[C@@H](C)CN([C@@H](C)CO)C(=O)c2cc(NC(=O)Nc3ccc(C(F)(F)F)cc3)ccc2O1,95,n,n,n,x
C[C@H]1CN([C@@H](C)CO)S(=O)(=O)c2ccc(-c3ccc(C#N)cc3)cc2O[C@@H]1CN(C)Cc1ccccn1,u,11.7,n,66.6,x
CCS(=O)(=O)N[C@H]1C=C[C@H](CC(=O)NCc2ccc(F)cc2)O[C@H]1CO,n,n,n,n,x
CCOC(=O)c1sc(=S)n(C)c1NC(=O)c1ccccc1Cl,76,n,x,n,n
Cc1ccc(N=C2NC(=O)/C(=C/c3cccn3C)S2)c(C)c1,n,n,n,n,n
COc1ccc(-c2ccc(=O)n(CC(=O)NC3CCc4ccccc43)n2)cc1OC (stereo not drawn),n,n,n,n,n
COc1ccccc1CN1[C@H](CO)[C@@H]2c3ccccc3N(C(=O)C3CCOCC3)C[C@@H]21,n,n,x,n,x
Cc1ccc(N(C(=O)Cn2nnc3ccccc32)C(C(=O)NCc2ccccc2)c2ccccn2)cc1 (stereo not drawn),n,x,n,x,n
COc1cc(/C=N/NC(=S)Nc2cccc(C(=O)O)c2)ccc1O,80,x,n,81,n
COc1ccc(C(=O)N(C)Cc2cnn(Cc3ccccc3)c2)cc1S(=O)(=O)N1CCOCC1,n,n,x,61.7,n
C[C@@H](C(=O)Nc1ccc2ccccc2c1)[C@H]1C[C@]1(C)[C@H](NC(=O)c1cccnc1)c1ccccc1,n,n,68,n,x
CC(=O)OC1CCC2(C)C(=CCC3C2CCC2(C)C3CC3ON=C(C)C32)C1 (stereo not drawn),n,10.8,n,n,n
COc1ccc(-c2ccc3c(c2)[C@@H]2[C@@H](CCN2S(=O)(=O)c2ccc(OC)cc2)[C@@H](CO)N3C)cc1,85,n,x,n,x
Cc1ccc(S(=O)(=O)Nc2ccc3c(c2)C(=O)N([C@H](C)CO)C[C@H](C)[C@@H](CN(C)CC2CC2)OCCCC[C@@H](C)O3)cc1,n,n,n,n,x
Nc1c(C(=O)Nc2cccc(C(=O)O)c2)sc2nc3c(cc12)CCCC3,85,n,n,85,n
O=C(C[C@H]1C=C[C@H](NC(=O)c2ccccn2)[C@H](CO)O1)NCc1cccc(F)c1,n,n,n,n,x
O=C(Nc1ccc(F)cc1)N1CCCCN2[C@H](C1)[C@@H](c1ccc(-c3cccc(F)c3)cc1)[C@@H]2CO,n,n,x,n,x
COc1ccc2nc(C)cc(Nc3ccc(N4CCN(C)CC4)cc3)c2c1,n,n,n,80,n
C[C@@H]1CN([C@H](C)CO)C(=O)c2cccc(NS(=O)(=O)c3ccc(F)cc3)c2O[C@@H]1CN(C)Cc1ccc(C(F)(F)F)cc1,n,n,77.3[16.7 µM],n,x
c1ccc(CCNc2nc3ccccc3n3nnnc23)cc1,x,x,x,x,n
CC(C)(C)OC(=O)C1=CC[C@@H](c2ccc(Cl)c(Cl)c2)N(S(=O)(=O)c2ccc(F)cc2)[C@H]1c1cccc(F)c1,n,n,92.7,n,x
COc1ccc(COC(=O)C2=C(C)NC(=O)NC2c2ccc(O)cc2)cc1 (stereo not drawn),n,n,n,n,n
Cc1ccc(S(=O)(=O)N(C)C[C@H]2Oc3c(NS(=O)(=O)c4cccs4)cccc3C(=O)N([C@H](C)CO)C[C@@H]2C)cc1,n,n,n,n,x
CC(C)NC(=O)Nc1ccc2c(c1)CC(=O)N([C@H](C)CO)C[C@H](C)[C@@H](CN(C)S(C)(=O)=O)O2,n,n,n,n,x
C[C@@H]1CN([C@@H](C)CO)S(=O)(=O)c2ccc(C#CC3CC3)cc2O[C@@H]1CN(C)S(C)(=O)=O,n,n,n,n,x
SMILES,PAX8 reporter,CFTR F508del cor,HIV Env fusion,EWS-Fli inh,FXN GAA850 act
CN(C)C(=O)C[C@H]1C[C@H]2c3cc(NC(=O)C4CCOCC4)ccc3O[C@H]2[C@H](CO)O1,n,n,n,n,x
COc1ccc(N2CCN(C(=O)COC(=O)CCc3ccccc3)CC2)cc1,77,n,n,n,n
Cc1ccc(-c2c[n+](CC(=O)c3ccc(Br)cc3)c3n2CCCCC3)cc1,97.9,n,n,n,n
COc1ccc(C2CC(c3ccccc3C)n3nc(N)nc3N2)cc1 (stereo not drawn),n,n,n,n,n
Cc1ccc(-c2ccc([C@@H]3[C@@H](CO)N4CCCCN(S(=O)(=O)c5cccc(C)c5)C[C@@H]34)cc2)cc1,n,n,x,n,x
COc1ccc2c3c([nH]c2c1)[C@@H](CO)N(C(=O)c1ccccn1)CC31CN(C(=O)C2CCCC2)C1,n,n,x,n,x
O=C(Nc1ccc(Cl)c(C(F)(F)F)c1)[C@@H]1CC=C[C@@H]2CCN(Cc3ccc(Cl)c(Cl)c3)C(=O)[C@@H]21,n,n,84,n,n
CN(C)C(=O)C[C@@H]1CC[C@H](NC(=O)C2CC2)[C@@H](CO)O1,x,n,n,n,x
CCC(=O)Nc1ccc2c(c1)C(=O)N(C)[C@H]1CC[C@@H](CC(=O)NCc3ccccc3Cl)O[C@@H]1CO2,n,n,n,n,x
COc1ccccc1CNC(=O)C[C@H]1C[C@@H]2c3cc(NS(=O)(=O)c4ccc(F)cc4)ccc3O[C@@H]2[C@H](CO)O1,n,n,94[16.7 µM],n,x
COc1ccc2c3c([nH]c2c1)[C@H](CO)N(C(=O)C1CC1)CC31CCN(Cc2cccc(F)c2)CC1,69,n,x,n,x
CCN(CC)c1ccc2c(cc1=O)[C@@H](NC)CCc1cc(OC)c(OC)c(OC)c1-2,98.1,9.5,n,60.0,n
CCOc1ccc(-c2nc(CSCC(=O)NC3CCN(Cc4ccccc4)CC3)c(C)o2)cc1,n,n,n,59.3,n
CC[C@@]1(C(=O)OC)N[C@H](CN(C)C(=O)c2ccc(C(C)(C)C)cc2)[C@@H]2C(=O)N(Cc3ccccc3)C(=O)[C@@H]21,n,n,79,n,n
COc1ccccc1S(=O)(=O)N[C@@H]1CC[C@H](CC(=O)N2CCN(C)CC2)O[C@H]1CO,n,n,n,n,x
CC(C)(C)c1ccc(OCCC(=O)Nc2cccc(S(=O)(=O)N3CCOCC3)c2)cc1,n,n,74.8,n,n
O=C(N/N=C/c1ccc([N+](=O)[O-])o1)c1ccncc1,n,n,n,n,n
CCCCn1c(=NC(=O)c2ccco2)c(C(=O)OCC)cc2c(=O)n3ccccc3nc21,n,x,n,x,n
Cc1ccccc1-c1nc(S(=O)(=O)c2ccccc2)c(NCCN2CCOCC2)o1,n,n,59.1,n,n
